In the library only some 5.7% were active in any assay of this set; here they are far more common.
DAX1 inh-1: NR0B1 (DAX1) inhibition; 340,000 compounds, 0.99% hits; AID 504766; HEK293 Gal4-DAX1 luciferase reporter, luminescence; inhibition, % at 6.75 µM;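 active means inhibition above the mean over all tested compounds plus 3 SD, cut at about 4.2% in these data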;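 further: 0% = DAX1-transfected cells with DMSO and 100% = empty-vector control cells with DMSO; inhibition shows as a rise in luminescence from relieved DAX1 repression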
DAX1 inh-2: DAX1 (NR0B1) inhibition, primary screen; 370,000 compounds, 1.1% hits; AID 652010; HEK293T StAR-luciferase reporter, SF-1/DAX-1 repression relief; inhibition, % at 6.8 µM;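 active means inhibition above the mean over all tested compounds plus 3 SD, cut at about 3.6% in these data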;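 further: 0% = DAX-1 cells with DMSO and 100% = cells lacking DAX-1 with DMSO; higher inhibition means more luminescence from relief of DAX-1 repression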
hcDAF-12 act: activators of H. contortus DAF-12 nuclear receptor. activation, % at 6.8 µM. 370,000 compounds, 1.4% hits. HEK293 hcDAF-12 lit1-tk-luc reporter, luminescence; 0% DMSO, 100% Δ7-dafachronic acid;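 active means activation above the mean of all tested compounds plus 3 SD, cut at about 5.5% in these data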;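 further: 100% = response to 3 µM Δ7-dafachronic acid high control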
ssDAF12 agonist: S. stercoralis DAF-12 activation, primary screen. HEK293 ssDAF-12/GRIP1 lit1-tk-luc reporter, luminescence; % of 3 µM dafachronic acid response. activation, % at 6.8 µM. 370,000 compounds, 1% hits. AID 652126;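 active means activation above the mean over all tested compounds plus 3 SD, cut at about 0.9% in these data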;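 further: 0% = DMSO-only wells and 100% = 3 µM delta7-dafachronic acid wells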
hgDAF-12 ag: hgDAF-12 agonism, primary luciferase screen; AID 687014; HEK293 GAL4-hgDAF12 UAS-luciferase reporter, agonist luminescence; normalized to butyrate control; activation, % at 6.8 µM; 370,000 compounds, 1.8% hits;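 active means activation above a cutoff set at the mean of all screened compounds plus 3 SD, cut at about 10% in these data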;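 further: 0% = DMSO wells and 100% = sodium butyrate wells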
AHR act: human AHR activation | AHR-responsive luciferase reporter cells, luminescence | activation, % at 5 µM | 320,000 compounds, 2.5% hits | AID 2796; in the data active means activation above about 47%;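 further: 0% = vehicle wells and 100% = reference agonist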
Target sequence (P35869 whole entry, looked up): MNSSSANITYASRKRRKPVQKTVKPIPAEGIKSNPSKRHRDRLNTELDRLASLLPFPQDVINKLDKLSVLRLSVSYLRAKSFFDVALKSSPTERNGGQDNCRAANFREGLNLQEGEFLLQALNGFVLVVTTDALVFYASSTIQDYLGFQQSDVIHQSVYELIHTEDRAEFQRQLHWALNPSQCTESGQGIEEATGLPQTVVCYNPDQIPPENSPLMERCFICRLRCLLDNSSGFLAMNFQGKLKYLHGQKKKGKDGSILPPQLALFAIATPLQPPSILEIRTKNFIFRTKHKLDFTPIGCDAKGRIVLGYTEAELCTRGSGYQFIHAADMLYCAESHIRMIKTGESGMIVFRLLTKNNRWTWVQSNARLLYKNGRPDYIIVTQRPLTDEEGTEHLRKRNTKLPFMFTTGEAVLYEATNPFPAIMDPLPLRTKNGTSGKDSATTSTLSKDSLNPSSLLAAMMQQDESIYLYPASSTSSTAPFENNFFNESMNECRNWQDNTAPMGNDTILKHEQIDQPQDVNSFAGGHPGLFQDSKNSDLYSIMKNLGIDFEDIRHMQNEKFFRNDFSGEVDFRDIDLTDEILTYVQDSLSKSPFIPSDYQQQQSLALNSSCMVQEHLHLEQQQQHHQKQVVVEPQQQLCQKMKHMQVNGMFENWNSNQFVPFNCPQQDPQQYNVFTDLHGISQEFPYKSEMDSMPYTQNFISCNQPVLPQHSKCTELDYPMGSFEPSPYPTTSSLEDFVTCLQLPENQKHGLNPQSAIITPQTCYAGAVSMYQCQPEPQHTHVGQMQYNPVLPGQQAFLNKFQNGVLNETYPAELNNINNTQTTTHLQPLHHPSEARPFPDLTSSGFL
AHR act confirm: confirmation of human aryl hydrocarbon receptor activators | activation, % at 9 µM | human cells, AHR-responsive luciferase reporter, luminescence | shares compounds with AHR act | 2,300 compounds, 87% hits; in the data active means activation above about 49%;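 further: HepG2 hepatoma cells carrying a DRE-driven firefly luciferase reporter; 0% = vehicle wells and 100% = reference agonist wells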
PXR counter: PXR activation, counter-screen for AHR activators; shares compounds with AHR act; cell-based PXR reporter, luciferase luminescence; activation, % at 11.6 µM; 2,300 compounds, 88% hits; AID 434939; in the data active means activation above about 11%;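 further: human hepatoma DPX-2 cells expressing full-length human PXR; 0% = DMSO and 100% = reference agonist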
The depositor's hits bear a star; x = no result given; ! = not confirmed by another sample.

SMILES	DAX1 inh-1	DAX1 inh-2	hcDAF-12 act	ssDAF12 agonist	hgDAF-12 ag	AHR act	AHR act confirm	PXR counter
O=C(OCc1cc(=O)n2ccsc2n1)c1ccccc1NCCO	2	1	4	0	6	79*	79*	5
N#C/C(=C\c1ccc(-c2ccc([N+](=O)[O-])cc2)o1)C(=O)Nc1nc(-c2cccs2)cs1	-2	0	1	0	3	16	x	x
CCOc1ccc(-n2c(SCC(=O)Nc3ccc(S(=O)(=O)Nc4nccs4)cc3)nnc2-c2ccc(C(C)(C)C)cc2)cc1	x	0	1	-1	3	x	x	x
COc1cccc(/C=C/C(=O)NNC(=O)c2ccncc2)c1OC	0	-1	-2	-1	2	4	x	x
O=C(COC(=O)Cn1cnc2ccccc21)Nc1cc2c(cc1Cl)C(=O)c1ccccc1C2=O	2	1	3	0	7	84*	146*	27*
Cc1cc(C)c(OCCCn2ccnc2)c(C)c1	-1	-1	-2	-1	-1	x	x	x
O=S(=O)(c1cccs1)N1CN(CC2CCCO2)c2nc3ccccc3nc21 (stereo not drawn)	0	1	-2	-1	0	6	x	x
Clc1cccc(/C(Cc2nc3ccccc3[nH]2)=N\Nc2ccccc2)c1	0	1	1	1.0*	3	102*	96*	43*
O=C(Nc1nc(=O)c2ccccc2s1)c1ccc(Cl)cc1	0	0	0	0	1	2	x	x
COc1ccccc1C(CNC(=O)c1ccc(C)c(S(=O)(=O)N2CCCCC2)c1)N1CCCC1 (stereo not drawn)	-1	0	2	0	4	x	x	x
C[n+]1c2n(c3ccccc31)N=C(c1ccccc1)CS2	-4	-3	-1	-1	-9	69*	52*	32*
CN(C)CCCNc1nc(-c2ccc(Cl)cc2)nc2ccccc12	1	-1	3	0	2	114*	77*	26*
Cn1ccc2cc3c(cc21)CCN3C(=O)Nc1cccnc1	0	-1	-2	-1	-2	118*	83*	31*
Cc1ccc(C)c(NC(=S)c2ccccn2)c1	0	0	2	0	8	118*	106*	26*
CC(=O)Nc1nc(C)c(-c2csc(Nc3ccccn3)n2)s1	3	1	3	-1	10*!	116*	108*	32*
O=C(CN1C(=O)CSCC1=O)Nc1ccc2c(c1)OCO2	0	0	1	-1	1	2	x	x
Cc1ccc2c(c1)N(CC(=O)N1CCCC1)C(=O)c1cccnc1O2	0	-1	-1	-1	-2	2	x	x
Nc1ccn([C@@H]2O[C@H](C(=O)N[C@H]3c4ccccc4C[C@H]3O)[C@@H](O)[C@H]2O)c(=O)n1	x	2	0	-1	2	x	x	x
CCCCN(CC)C(=O)CSc1nc2n[nH]c(C)c2c(=N)n1-c1cccc(C)c1	-1	-1	-3	-2	-5	86*	46	147*
COc1cc(-c2noc(C)c2C(=O)NCc2ccc3c(c2)OCO3)cc(OC)c1OC	2	0	0	-2	0	6	x	x
NC(=S)N/N=C/c1ccc(-c2ccc([N+](=O)[O-])cc2)o1	1	-2	2	0	2	92*	118*	14*
CCN(CC)CC(C)OC(=O)c1ccccc1Cl (stereo not drawn)	0	0	-1	-1	-2	3	x	x
OCCN1CCN(c2nc(-c3ccccc3)nc3c2oc2ccccc23)CC1	0	-1	0	-1	2	-2	x	x
C#CCn1cc(/C=N/NC(=O)c2cc3ccccc3o2)c2ccccc21	1	0	2	-1	1	112*	87*	x
C[C@@H](c1ccccc1)N1C[C@H](COCc2ccccc2)Oc2cc(N3CCC[C@H]3C(N)=O)ccc2S1(=O)=O	x	-3	0	-1	0	x	x	x
SMILES	DAX1 inh-1	DAX1 inh-2	hcDAF-12 act	ssDAF12 agonist	hgDAF-12 ag	AHR act	AHR act confirm	PXR counter
CC/C(=N/Nc1ccc(Cl)cc1)c1cnnc(SC)n1	1	1	1	-1	-2	98*	94*	12*
S=C(NCCCn1ccnc1)NC1CCCCC1	-1	0	-1	-1	-2	5	x	x
c1ccc2c(c1)c1c3n2CCNC3CCC1 (stereo not drawn)	0	0	0	-1	1	25	x	x
Nc1cc(Cl)ccc1Oc1ccc(Cl)cc1	1	-1	0	-1	2	2	x	x
Fc1ccc(/C=N/Nc2ncnc3nc[nH]c23)cc1F	1	1	0	-1	1	103*	65*	32*
Nc1nc(-c2cccs2)c(CC(=O)O)s1	-1	0	0	-1	-2	2	x	x
CN(C)c1oc(/C=C/c2cccs2)nc1S(=O)(=O)c1ccccc1	0	0	2	-1	0	5	x	x
Cc1c(/C=N\NC(=O)C2COc3ccc(C(C)(C)C)cc3O2)c2ccccc2n1C (stereo not drawn)	0	0	-3	-1	1	79*	42	66*
Cc1cccc(C)c1OCCCn1ccnc1	2	0	4	-1	0	136*	36	16*
Cc1cc(C)c(S(=O)(=O)N2CCOC2CNC(=O)C(=O)NCCN(C)C)c(C)c1 (stereo not drawn)	1	2	-2	0	-1	-2	x	x
COc1ccc([C@H]2C=C(C(=O)O)O[C@@H](OCCCCO)C2)cc1	0	0	-1	-1	1	3	x	x
C=CCn1c(SCC(=O)N2CCOCC2)nc2c([nH]c3ccccc32)c1=O	-1	0	0	1	0	88*	92*	77*
O=C(c1cc2ccccc2[nH]1)N(Cc1cccnc1)CC1CCCN(C2CCCCC2)C1 (stereo not drawn)	0	0	5	0	5	35	x	x
CC(OC(=O)C1CCCCC1)C(=O)Nc1ccc(S(N)(=O)=O)cc1 (stereo not drawn)	0	1	0	-1	1	0	x	x
O=C(Nc1ccc(Br)cc1F)c1cccnc1	0	0	-1	-1	1	126*	60*	26*
O=C(Cc1ccc(F)cc1)NCCS(=O)(=O)N1CCN(c2cccc(Cl)c2)CC1	-1	0	-2	-1	-1	-1	x	x
Cc1nc(N)sc1C(=O)Nc1ccccc1	3	2	5	0	8	105*	46	23*

High-throughput results (PubChem BioAssay)
